Test results taken from PubChem BioAssay (NCI).
About 83,000 compounds went through this panel and 20% of them were active in at least one assay; those are over-represented in the sample as a whole.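 Each cell line was grown in a 96-well plate and treated with one concentration of compound for 48 hours. Values below 10 were considered active.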 Values without a mark were called inactive. The source made the active and inactive calls.

Legend:
Assay in all cases: NCI-60 one-dose screen, 48 h (100 = growth as untreated, 0 = no growth, -100 = all killed)
Conditions in all cases: 10 µM unless noted
NCI-H23 lung = system: NCI-H23 lung
NCI-H226 lung = system: NCI-H226 lung
NCI-H322M lung = system: NCI-H322M lung
HOP-62 NSCLC = system: HOP-62 NSCLC
NCI-H460 lung = system: NCI-H460 lung
HOP-92 NSCLC = system: HOP-92 NSCLC
NCI-H522 lung = system: NCI-H522 lung
A549/ATCC NSCLC = system: A549/ATCC NSCLC
786-0 renal = system: 786-0 renal
COLO 205 colon = system: COLO 205 colon
DU-145 prostate = system: DU-145 prostate
K-562 leukemia = system: K-562 leukemia
MALME-3M melanoma = system: MALME-3M melanoma
MDA-MB-231 breast = system: MDA-MB-231 breast
RXF 393 renal = system: RXF 393 renal
SF-268 CNS = system: SF-268 CNS
SF-295 CNS = system: SF-295 CNS
SF-539 CNS = system: SF-539 CNS
UACC-257 melanoma = system: UACC-257 melanoma
M14 melanoma = system: M14 melanoma

Q: For OCCN1CCN(c2cc(-c3cccc(OC(F)(F)F)c3)nc3ccc(N4CCCC4)cc23)CC1, which growth (NCI-H23 lung) is on record?
A: 74.4%

Q: And the growth (NCI-H226 lung)?
A: 70.1%

Q: What about the growth (NCI-H322M lung) of the same compound?
A: 80%

Q: What about the growth (HOP-62 NSCLC) of the same compound?
A: 48.4%

Q: And the growth (NCI-H460 lung)?
A: 11.3%

Q: And the growth (HOP-92 NSCLC)?
A: 34.1%

Q: And the growth (NCI-H522 lung)?
A: 66.4%

Q: What about the growth (A549/ATCC NSCLC) of the same compound?
A: 36.2%

Q: And the growth (786-0 renal)?
A: 63.1%

Q: And the growth (COLO 205 colon)?
A: -18.8% (active)

Q: What about the growth (DU-145 prostate) of the same compound?
A: 58%

Q: What about the growth (K-562 leukemia) of the same compound?
A: -10.2% (active)

Q: And the growth (MALME-3M melanoma)?
A: 34.6%

Q: And the growth (MDA-MB-231 breast)?
A: 58.2%

Q: What about the growth (RXF 393 renal) of the same compound?
A: 51%

Q: What about the growth (SF-268 CNS) of the same compound?
A: 66.6%

Q: What about the growth (SF-295 CNS) of the same compound?
A: 72.5%

Q: And the growth (SF-539 CNS)?
A: 66.4%

Q: What about the growth (UACC-257 melanoma) of the same compound?
A: 65.2%

Q: What about the growth (M14 melanoma) of the same compound?
A: 27.5%

Q: Which results are given for CCCCCCCCCCCCCCCCCCOc1cccc(CC(=O)OCC[N+](CC)(CC)CC)c1?
A: growth (NCI-H23 lung): 35.7%; growth (NCI-H226 lung): 59.6%; growth (NCI-H322M lung): 77.7%; growth (HOP-62 NSCLC): 69.1%; growth (NCI-H460 lung): 67%; growth (HOP-92 NSCLC): 52.3%; growth (NCI-H522 lung): 38.5%; growth (A549/ATCC NSCLC): 60%; growth (786-0 renal): 58.5%; growth (COLO 205 colon): 47%; growth (DU-145 prostate): 73.8%; growth (K-562 leukemia): 31.8%; growth (MALME-3M melanoma): 74.1%; growth (MDA-MB-231 breast): 41.4%; growth (RXF 393 renal): 8.82% (active); growth (SF-268 CNS): 61.7%; growth (SF-295 CNS): 40.9%; growth (SF-539 CNS): 51.1%; growth (UACC-257 melanoma): 114%; growth (M14 melanoma): 42.3%

Q: How did the growth (NCI-H23 lung) turn out when CCOC(=O)c1cnn(CC(O)CC)c1NC(=O)NCc1ccccc1C(F)(F)F (stereo not given) was run?
A: 92.7%

Q: And the growth (NCI-H226 lung)?
A: 106%

Q: What about the growth (NCI-H322M lung) of the same compound?
A: 94.5%

Q: What about the growth (HOP-62 NSCLC) of the same compound?
A: 90.8%

Q: What about the growth (NCI-H460 lung) of the same compound?
A: 110%

Q: What about the growth (HOP-92 NSCLC) of the same compound?
A: 93.9%

Q: And the growth (NCI-H522 lung)?
A: 70.3%

Q: And the growth (A549/ATCC NSCLC)?
A: 94.9%

Q: What about the growth (786-0 renal) of the same compound?
A: 96%

Q: And the growth (COLO 205 colon)?
A: 114%

Q: And the growth (DU-145 prostate)?
A: 109%

Q: And the growth (K-562 leukemia)?
A: 88.5%

Q: What about the growth (MALME-3M melanoma) of the same compound?
A: 103%

Q: What about the growth (MDA-MB-231 breast) of the same compound?
A: 105%

Q: And the growth (RXF 393 renal)?
A: 119%

Q: What about the growth (SF-268 CNS) of the same compound?
A: 100%

Q: What about the growth (SF-295 CNS) of the same compound?
A: 90.7%

Q: What about the growth (SF-539 CNS) of the same compound?
A: 99.1%

Q: And the growth (UACC-257 melanoma)?
A: 103%

Q: And the growth (M14 melanoma)?
A: 88.2%

Q: CCOC(=O)c1nnn(Cc2cc(=O)oc3c2ccc2ccccc23)c1C was tested. Which growth (NCI-H23 lung) did it give?
A: 102%

Q: What about the growth (NCI-H226 lung) of the same compound?
A: 105%

Q: And the growth (NCI-H322M lung)?
A: 98%

Q: And the growth (HOP-62 NSCLC)?
A: 106%

Q: What about the growth (NCI-H460 lung) of the same compound?
A: 104%

Q: What about the growth (HOP-92 NSCLC) of the same compound?
A: 98.8%

Q: And the growth (NCI-H522 lung)?
A: 96.3%

Q: What about the growth (A549/ATCC NSCLC) of the same compound?
A: 102%

Q: And the growth (786-0 renal)?
A: 102%

Q: And the growth (COLO 205 colon)?
A: 107%

Q: And the growth (DU-145 prostate)?
A: 103%

Q: What about the growth (K-562 leukemia) of the same compound?
A: 104%

Q: What about the growth (MALME-3M melanoma) of the same compound?
A: 98.5%

Q: And the growth (MDA-MB-231 breast)?
A: 98.7%

Q: And the growth (RXF 393 renal)?
A: 112%

Q: What about the growth (SF-268 CNS) of the same compound?
A: 105%

Q: What about the growth (SF-295 CNS) of the same compound?
A: 98.8%

Q: And the growth (SF-539 CNS)?
A: 98.8%

Q: And the growth (UACC-257 melanoma)?
A: 94%

Q: What about the growth (M14 melanoma) of the same compound?
A: 98.1%

Q: Which growth (NCI-H23 lung) does the source give for O=C1c2cccc3cccc(c23)C(=O)N1N1C(=O)c2cccc3c(N4CCNCC4)ccc(c23)C1=O here?
A: 92.2%

Q: And the growth (NCI-H226 lung)?
A: 98.6%

Q: And the growth (NCI-H322M lung)?
A: 88.2%

Q: What about the growth (HOP-62 NSCLC) of the same compound?
A: 88.9%

Q: What about the growth (NCI-H460 lung) of the same compound?
A: 72.4%

Q: And the growth (HOP-92 NSCLC)?
A: 78.2%

Q: And the growth (NCI-H522 lung)?
A: 93.8%

Q: What about the growth (A549/ATCC NSCLC) of the same compound?
A: 89.9%

Q: What about the growth (786-0 renal) of the same compound?
A: 73.7%

Q: What about the growth (COLO 205 colon) of the same compound?
A: 95.2%

Q: What about the growth (DU-145 prostate) of the same compound?
A: 107%

Q: And the growth (K-562 leukemia)?
A: -59.2% (active)

Q: What about the growth (MALME-3M melanoma) of the same compound?
A: 88.9%

Q: What about the growth (MDA-MB-231 breast) of the same compound?
A: 85.8%

Q: What about the growth (RXF 393 renal) of the same compound?
A: 101%

Q: What about the growth (SF-268 CNS) of the same compound?
A: 88.7%

Q: And the growth (SF-295 CNS)?
A: 101%

Q: And the growth (SF-539 CNS)?
A: 100%

Q: And the growth (UACC-257 melanoma)?
A: 95.2%

Q: What about the growth (M14 melanoma) of the same compound?
A: 96.6%

Q: COc1ccc(/C=N/NC(=O)CN2CCN(c3cc4c(cc3F)c(=O)c(C(=O)O)cn4C3CC3)CC2)cc1O was tested. Which growth (NCI-H23 lung) did it give?
A: 103%

Q: What about the growth (NCI-H226 lung) of the same compound?
A: 112%

Q: What about the growth (NCI-H322M lung) of the same compound?
A: 102%

Q: What about the growth (HOP-62 NSCLC) of the same compound?
A: 98.9%

Q: And the growth (NCI-H460 lung)?
A: 105%

Q: And the growth (HOP-92 NSCLC)?
A: 91.8%

Q: What about the growth (NCI-H522 lung) of the same compound?
A: 80.8%

Q: And the growth (A549/ATCC NSCLC)?
A: 99.5%

Q: What about the growth (786-0 renal) of the same compound?
A: 101%

Q: And the growth (COLO 205 colon)?
A: 112%

Q: What about the growth (DU-145 prostate) of the same compound?
A: 102%

Q: What about the growth (K-562 leukemia) of the same compound?
A: 86.2%

Q: And the growth (MALME-3M melanoma)?
A: 109%

Q: And the growth (MDA-MB-231 breast)?
A: 92.8%

Q: What about the growth (RXF 393 renal) of the same compound?
A: 103%

Q: What about the growth (SF-268 CNS) of the same compound?
A: 87.7%

Q: What about the growth (SF-295 CNS) of the same compound?
A: 104%

Q: What about the growth (SF-539 CNS) of the same compound?
A: 101%

Q: And the growth (UACC-257 melanoma)?
A: 89.5%

Q: What about the growth (M14 melanoma) of the same compound?
A: 101%

Q: With Cc1ccc(-c2nc3nc(-c4ccc(Cl)cc4)nc(N4CCCNCC4)c3o2)cc1 as the compound, how does the growth (NCI-H23 lung) read?
A: 96.4%

Q: What about the growth (NCI-H226 lung) of the same compound?
A: 111%

Q: What about the growth (NCI-H322M lung) of the same compound?
A: 17.4%

Q: And the growth (HOP-62 NSCLC)?
A: 97.6%

Q: What about the growth (NCI-H460 lung) of the same compound?
A: -81.6% (active)

Q: What about the growth (HOP-92 NSCLC) of the same compound?
A: 83.6%

Q: And the growth (NCI-H522 lung)?
A: 62.2%

Q: And the growth (A549/ATCC NSCLC)?
A: -81.6% (active)

Q: And the growth (786-0 renal)?
A: -82.9% (active)

Q: And the growth (COLO 205 colon)?
A: -66.4% (active)

Q: What about the growth (DU-145 prostate) of the same compound?
A: -21.9% (active)

Q: What about the growth (K-562 leukemia) of the same compound?
A: -56.7% (active)

Q: What about the growth (MALME-3M melanoma) of the same compound?
A: 91.8%

Q: And the growth (MDA-MB-231 breast)?
A: -75.7% (active)

Q: What about the growth (RXF 393 renal) of the same compound?
A: 80.2%

Q: And the growth (SF-268 CNS)?
A: 97%

Q: What about the growth (SF-295 CNS) of the same compound?
A: 85.3%

Q: What about the growth (SF-539 CNS) of the same compound?
A: -96.1% (active)

Q: And the growth (UACC-257 melanoma)?
A: 103%

Q: What about the growth (M14 melanoma) of the same compound?
A: -75.9% (active)
